Records with an inconclusive call do not appear. Where a call stands in place of a potency, no number is given. A number with no mark means an inactive call. The source made the active and inactive calls. The call rests on the fitted dose curve; in most records, active means well fitted cell-killing curve with a large enough effect in the repeat runs; inconclusive means weak or mixed curves, or effect the other way; inactive means flat fitted curve, though single readings scatter.

Results on 40 compounds are retold here after PubChem BioAssay (Tox21).

This experiment can be described thus: qHTS assay to identify small molecule antagonists of the androgen receptor (AR) signaling pathway using the MDA cell line in the presence of 0.5 nM R1881 - cell viability counter screen (AID 1259242). Further: nearly all actives have a fitted effect of over 45% in size. To be noted: MDA-kb2 viability, CellTiter-Fluor protease fluorescence, 16 h; series mostly up to 92.4 µM. From the text: U.S. Tox21 Program National Center for Advancing Translational Sciences [NCATS] NIH Chemical Genomics Center [NCGC] U.S. Environmental Protection Agency [EPA] National Institutes of Environmental Health Sciences [NIEHS] National Toxicology Program [NTP] U.S. Food and Drug Administration [FDA] Tox21 Assay Overview: Androgen receptor (AR) is an important member of the nuclear receptor family. Its signaling plays a critical role in AR-dependent prostate cancer and other androgen related diseases. Considerable attention has been given in the past decades to develop methods to study and screen for the environmental chemicals that have the potential to interfere with metabolic homeostasis, reproduction, developmental and behavioral functions. Therefore AR binding assay for screening androgen antagonists can be used to identify potential endocrine disruptors. MDA-kb2 cells (from ATCC, deposited by Wilson et al.) were used to screen for AR inhibitors against Tox21 compound libraries. These cells are human breast carcinoma cells that were stably transfected with a luciferase reporter gene under control of the MMTV promoter that contains response elements for both androgen receptor (AR) and glucocorticoid receptor (GR). The current screening for identification of AR inhibitors against Tox21 libraries used lower concentration of (0.5 nM) R1881 as a stimulator. The cytotoxicity of the Tox21 compound libraries against MDA-kb2 cell line was tested by measuring live-cell protease activity using CellTiter-Fluor assay in the same wells.
Tox21 Assay Protocol Summary: MDA-kb2 cells (cells cultured without CO2) were dispensed at 3,000 cells/well in 4 uL of culture medium into white wall/solid-bottom 1536-well plates (Corning Life Sciences, Corning, NY) using a Multidrop Combi (ThermoFisher Scientific, Waltham, MA) dispenser. After the assay plates were incubated at a 37C and 0% CO2 for 5 hr, 23 nL of compounds dissolved in DMSO, positive controls or DMSO only was transferred to the assay plate by a Pintool station (Kalypsys, San Diego, CA). The transfer of compounds was followed by the addition of 1 uL of 0.5 nM (final concentration) agonist (R1881)/culture medium using a Flying Reagent Dispenser (FRD, Aurora Discovery, San Diego, CA). The plates were incubated at 37C and 0% CO2 for 16 hr. For cytotoxicity assay, 1 uL of CellTiter-Fluor reagent (Promega Corporation, Madison, WI) was added to each well using the FRD and after 30 min incubation at 37C and 0% CO2, The fluorescence intensity was measured using ViewLux plate reader (PerkinElmer, Shelton, CT).
Consider `C/C=C(\C)C#N`, for which the Potency entry is “inactive”.

As for `NCCc1cnc[nH]1`, the Potency result is “inactive”. Turning to `CC(C)(C)c1ccc(O)c(O)c1`, the Potency entry is “inactive”. On the same count and under the same terms, as for `CCOC(=O)c1c(C)n(C)c2ccc(O)cc12`, the entry is “inactive”.

As to `COc1ccc2c(c1)CCCC2=O`, the Potency entry is “inactive”. Same read-out and setting: as for `CCOC(=O)c1ccc(C)cc1`, the entry is “inactive”; as for `CCN(CC)CCOCCOC(=O)C1(c2ccccc2)CCCC1`, “inactive”.

With `NS(=O)(=O)c1ccccc1Cl`, the Potency entry is “inactive”. For `N[C@H](C(=O)O)c1ccc(O)cc1`, the viability change, negative = cytotoxic is 0.442% [at 19 µM]. On to `CCOC(=O)[C@H](CCc1ccccc1)N[C@@H](C)C(=O)N1[C@H](C(=O)O)C[C@@H]2CCC[C@@H]21`, for which the Potency entry is “inactive”. Turning to `NCCCNCCSP(=O)(O)O`, the viability change, negative = cytotoxic is 0.214% [at 8.39 µM].

`O=C(O)CNC(=O)c1ccc([N+](=O)[O-])cc1`: the Potency result is “inactive”. In the case of `Cc1ccc(Cl)cc1Cl`, the Potency result was “inactive”.

As to `N=C(N)c1ccccc1`, the Potency entry was “inactive”. As for `CC(=O)OC/C=C(\C)CC/C=C(\C)CCC=C(C)C`, the Potency result was “inactive”.

Consider `C=CCOCC(CC)(CO)COCC=C`, for which the Potency entry was “inactive”. As for `CC(=O)OCC(CCn1cnc2cnc(N)nc21)COC(C)=O`, the Potency result was “inactive”.

On to `Cc1ccc(C#N)cc1`, for which the Potency entry was “inactive”. On to `CC1=CC(C)C(C=O)CC1` (stereo not given), for which the Potency entry was “inactive”. On the same count and under the same terms, the result for `COC(=O)c1cc(C(=O)OC)cc(S(=O)(=O)O)c1` reads “inactive”; that for `C=C[Si](OC(=C)C)(OC(=C)C)OC(=C)C`, “inactive”; that for `Cc1sccc1Br`, “inactive”. Still for that read-out and setting: as for `COCCc1ccc(OCC(O)CNC(C)C)cc1` (stereo not given), the entry is “inactive”; as for `CC1(C)C(O)C(C)(C)C1O` (stereo not given), “inactive”; as for `C=C1CC[C@H]2C[C@@H]1C2(C)C`, “inactive”. The same measure, in the same setting: the result for `O=c1[nH]c(=O)n([C@H]2C[C@H](O)[C@@H](CO)O2)cc1I` reads “inactive”; that for `C[N+](C)(C)CCCCCC[N+](C)(C)C`, “inactive”; that for `O=C(O)CCCc1ccccc1`, “inactive”. As to `ClC(Cl)(Br)Br`, the Potency result was “inactive”. As to `CCC(C)S` (stereo not given), the viability change, negative = cytotoxic is 1.28% [at 3.26 µM]. For the compound `OC1CCCCC1c1ccccc1` (stereo not given), the Potency result was “inactive”. Same read-out and setting: as for `O=C1CCCCCCCCCCCN1`, the entry is “inactive”; as for `NC(=O)c1cn(Cc2c(F)cccc2F)nn1`, “inactive”; as for `CCOC(=O)CC(C)=O`, “inactive”. With `N=C(N)c1ccc2cc(OC(=O)c3ccc(N=C(N)N)cc3)ccc2c1`, the Potency entry was “inactive”. Still for that read-out and setting: the result for `CN(C)CCCNCCCN(C)C` reads “inactive”; that for `CC(C)OC(=O)c1ccccc1`, “inactive”. The same measure, in the same setting: the result for `NC(=O)COCCN1CCN(C(c2ccccc2)c2ccc(Cl)cc2)CC1` (stereo not given) reads “inactive”. As for `Cc1cc2c(cc1S(N)(=O)=O)S(=O)(=O)CCC2`, the Potency result was “inactive”. Still for that read-out and setting: the result for `CC(=O)Nc1ccc(S(N)(=O)=O)cc1` reads “inactive”.
